# Results reported in PubChem BioAssay AID686971 (National Center for Advancing Translational Sciences (NCATS), 2013).
# The campaign covered roughly 360,000 compounds. About 7,500 (2.1%) were called active. A call without a number means that no potency is given here. Roughly 8% stayed inconclusive and do not appear here. The sample holds actives, similar compounds and a random draw of the others, so the mix is not that of the screen. The call rests on the fitted dose curve; in most records, active means well fitted cell-killing curve with a large enough effect; inconclusive means small, poorly fitted or top-dose-only effect, or effect the other way, or another doubt; inactive means no such curve, though single readings can be large or run the other way.
# Experiment: qHTS for induction of synthetic lethality in tumor cells producing 2HG: qHTS for the HT-1080-IDH1KD cell line
# Conditions: HT-1080 IDH1 knockdown viability, ATP luminescence, 48 h; series mostly up to 46.1 µM
# Procedure, shortened: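 HT-1080-IDH1KD cells (IDH1 knocked down), 750/well in RPMI with 5% FBS, treated with compound 48 h at 37 degrees C. Viability by CellTiter-Glo luminescence, normalised to DMSO and no-cell wells; concentration-response curves classed.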
# Potency means the concentration at half of the fitted maximal effect.
row,SMILES,Potency
1,O=C1c2cccnc2C(=O)N1Cc1cccs1,inactive
2,CCCCCCCCN1C(=O)[C@H](CC(=O)NCC23CC4CC(CC(C4)C2)C3)C[C@@]2(C(=O)OC)CCCCC=C12,inactive
3,CCn1c(SCC(=O)Nc2ccc3c(c2)OCCO3)nnc1-c1ccncc1,inactive
4,CCOc1ccc(CCN2C(=O)c3cccnc3C2=O)cc1OCC,inactive
5,CCNC(=S)Nc1ccc(OC(F)(F)F)cc1,inactive
6,COc1ccc2c(CC(=O)N3CCc4cc(OC)c(OC)cc4C3)coc2c1,inactive
7,Cc1ccc(-c2nc3ccc(Br)cn3c2Cc2ccccc2C(F)(F)F)cc1,inactive
8,COc1ccc(-c2cc3c(c4c2ccn4C)C2CCC3C2)cn1 (centres undefined),inactive
9,O=C(COC(=O)Cc1ccc(Cl)cc1Cl)NCc1ccco1,inactive
10,Cc1ccc(Cc2c(-c3ccco3)nc3ccc(Cl)cn23)cc1,16.4 µM (active)
11,Cc1nc(C(F)(F)F)ccc1C(=O)N1CCC1(C)C(=O)NS(=O)(=O)c1ccccc1Cl (centres undefined),inactive
12,COc1cc(/C=C/C(=O)N2c3ccccc3Sc3ccc(C(F)(F)F)cc32)cc(OC)c1OC,inactive
13,CC1CN(C(=O)CCC(=O)NCCCN2CCC(Cc3ccccc3)CC2)c2cc(Cl)ccc2O1 (centres undefined),16.4 µM (active)
14,COc1ccc(C(=O)N[C@H](C(=O)NCc2ccccc2)C(C)C)cc1,inactive
15,CC1(C(=O)NS(=O)(=O)c2ccccc2)CCN1C(=O)C1CCCCC1 (centres undefined),inactive
16,COc1ccc(C(=NN)c2ccc(OC)cc2)cc1,inactive
17,CC(C)(C)C1CCc2c(sc3nc(SCC(N)=O)nc(N)c23)C1 (centres undefined),32.6 µM (active)
18,CN1CCN(C2Cc3ccc(Cl)cc3Sc3ccc(F)cc32)CC1 (centres undefined),13 µM (active)
19,O=S(=O)([N-]c1nc2ccccc2nc1-[n+]1ccc(Cc2ccccc2)cc1)c1ccc(Br)s1,20.6 µM (active)
20,CCOC(=O)N1CCN(C(=O)c2ccccc2N(Cc2ccccc2)S(=O)(=O)c2ccc(OC)cc2)CC1,3.26 µM (active)
21,CCOc1cc(C=NNC(=O)CCCC(=O)NN=Cc2ccc(O)c(OCC)c2)ccc1O,inactive
22,FC(F)(F)c1ccccc1Cc1c(-c2ccccc2)nc2c3ccccc3ccn12,inactive
23,CCOC(=O)C1=CC[C@@H](c2ccccc2)N(S(=O)(=O)c2ccc(C)cc2)[C@H]1c1cccc(OC)c1,inactive
24,CCN(CC)C(=O)C1CCCN(Cc2cccc(Cl)c2)C1 (centres undefined),inactive

row,SMILES,Potency
1,COCCCn1c(=O)/c(=C/c2ccccc2OC(C)C)s/c1=C(\C#N)C(=O)Nc1ccc(C(=O)O)cc1,inactive
2,C[C@H]1CN([C@@H](C)CO)C(=O)CCCn2cc(nn2)CO[C@@H]1CN(C)S(=O)(=O)c1ccccc1C#N,inactive
3,Oc1ccc(-c2nnc(Nc3ccccc3)c3ccccc23)cc1,inactive
4,COc1ccc(S(=O)(=O)N2CCN(CC(=O)N3CCNC3=O)CC2)cc1OC,inactive
5,COc1ccc(CCNC(=O)/C(C#N)=C2\N=C(NC(=O)c3cccs3)c3ccccc32)cc1,inactive
6,NC(N)=N/N=C/c1ccc(Cl)c([N+](=O)[O-])c1,23.1 µM (active)
7,c1coc(CNc2ncnc3ccccc23)c1,20.6 µM (active)
8,CCC(=O)NCc1cc(-c2nn(C)c(=O)c3ccccc23)ccc1OC,inactive
9,Oc1ccc(/C=N/Nc2nc(-c3ccccc3F)nc3ccccc23)c(O)c1,11.6 µM (active)
10,C[C@@H]1CN([C@@H](C)CO)S(=O)(=O)c2ccc(C#Cc3cccc(F)c3)cc2O[C@H]1CN(C)S(=O)(=O)c1cn(C)cn1,inactive
11,COc1ccc(CN2C(=O)C(CC(=O)NC3CCCCC3)CC(C(=O)N3CCOCC3)=C2C)cc1 (centres undefined),inactive
12,Cc1ccc2nc(N(CCN(C)C)C(=O)C3=COCCO3)sc2c1,inactive
13,COc1cc(OC)cc(C2=Cc3ccccc3C(CC(=O)c3ccco3)N2c2ccc(-c3cnc(OC)nc3)cc2)c1 (centres undefined),inactive
14,C/C(=N/Nc1ccc(Cl)cc1)c1cnnc(-c2ccccc2)n1,inactive
15,O=C(Nc1ccncc1)c1ccc(Cl)c([N+](=O)[O-])c1,inactive
16,O=S(=O)(Nc1ccc(O)c2ccccc12)c1ccc(OC(F)(F)F)cc1,20.6 µM (active)
17,O=C(NC(c1ccc(-c2ccccc2)cc1)c1cnccn1)C1CCN(CCOc2ccc(Cl)cc2Cl)CC1 (centres undefined),14.6 µM (active)
18,O=C(CCCOc1ccc(Cl)cc1Cl)NNC(=O)C1CCC1,inactive
19,Nc1ccccc1-c1nc2ccncc2[nH]1,inactive
20,COc1ccc(OC)c(S(=O)(=O)n2c([N+](=O)[O-])cnc2C)c1,inactive
21,COc1ccc(C(=O)NCC(=O)N/N=C/c2ccc([N+](=O)[O-])o2)cc1OC,14.6 µM (active)
22,CCCNC(=O)C1(C)CCCN(C(=O)c2cccc(OC(C)=O)c2C)C1 (centres undefined),inactive
23,COc1ccc(CCNC(=O)c2cnc(Cl)c(Cl)c2)cc1,inactive
24,CCC(=O)N1CCN(c2ccccc2NC(=O)COc2cccc(C)c2C)CC1,inactive

row,SMILES,Potency
1,COc1ccc(-c2ccc3[nH]c4c(c3c2)CCN2C[C@H]3[C@H](C)ON(C)[C@H]3C[C@@H]42)cc1,inactive
2,FC(F)(F)c1cccc(-c2nc3ccccc3n2C(c2ccccc2)c2nc3ccccc3[nH]2)c1 (centres undefined),inactive
3,COc1cc(NC(=O)c2cncc(-c3ccc(C#N)cc3)c2)cc(C(=O)Nc2cccc(C(F)(F)F)c2)c1,inactive
4,CC(C)c1ccccc1OCC(O)CN(CC(O)COc1cccc2ccccc12)C(C)C (centres undefined),25.9 µM (active)
5,CSCc1nnc(NC(=O)c2ccc(S(=O)(=O)N3CCCCC3C)cc2)o1 (centres undefined),inactive
6,Nc1nonc1-c1nc2ccccc2n1Cc1ccc(F)cc1,inactive
7,O=C(/C=C/c1ccc(Cl)c([N+](=O)[O-])c1)c1ccc(O)cc1,11.6 µM (active)
8,CN(C)C(CNC(=O)c1cc2ccccc2o1)c1ccccc1 (centres undefined),inactive
9,COc1ccc(Nc2ccc3ccccc3c2)cc1,inactive
10,C[C@@H]1CN([C@@H](C)CO)C(=O)CCCn2nncc2CO[C@H]1CN(C)C(=O)Nc1ccc(C(F)(F)F)cc1,inactive
11,O=C(OCc1cn([C@H]2C[C@H](c3ccccc3)N(C(=O)c3cccs3)C[C@@H]2O)nn1)c1ccccc1,inactive
12,CC(=O)NC1=NN(C(C)=O)C(C)(c2ccc(C)cc2)S1 (centres undefined),inactive
13,CCCNC(=O)C1(C)CCN(Cc2csc(-c3ccc(Cl)cc3)n2)C1 (centres undefined),inactive
14,Cc1ccc(C(=O)NC(C)C(c2cccs2)N2CCOCC2)cc1C (centres undefined),inactive
15,CCCOc1ccccc1C1CC(=O)Nc2cc3c(cc21)OCO3 (centres undefined),1.84 µM (active)
16,C[C@H](NC(=O)CC[C@H]1O[C@@H](n2ccc(=O)[nH]c2=O)[C@H](O)[C@@H]1O)c1cccc2ccccc12,inactive
17,COC(=O)C1=CN(Cc2ccc(OC)c(OC)c2)C=C(C(=O)OC)C1c1cccs1,inactive
18,Cc1ccc(S(=O)(=O)N2CCN(c3ncnc4ccccc34)CC2)cc1,inactive
19,COc1ccc(Cl)cc1NC(=O)CN(C)C(=O)c1cn(-c2ccccc2)nc1-c1cccs1,inactive
20,O=C(NCc1ccccc1Cl)c1csc([C@@H]2O[C@H](CO)[C@@H](O)[C@H]2O)n1,inactive
21,COc1ccc(S(=O)(=O)N[C@@H]2C=C[C@@H](CC(=O)N3CCc4ccccc4C3)O[C@@H]2CO)cc1,inactive
22,COc1cc(/C=N/NC(=O)c2ccoc2C)ccc1OCCN1CCCCC1,inactive
23,CC(C)[C@H](NC(=O)N1CC(=O)Nc2ccccc21)C(=O)N[C@@H](Cc1c[nH]c2ccccc12)C(=O)O,inactive
24,Nc1c(-c2ccccc2)nnn1Cc1ccccc1,inactive

row,SMILES,Potency
1,O=[N+]([O-])c1c(NCCO)cc(Sc2nc3ccccc3s2)c2nonc12,3.16 µM (active)
2,COc1ccccc1Cc1c(-c2ccc(Cl)cc2)nc2ccc(Cl)cn12,inactive
3,O=[N+]([O-])c1ccc(C(S(=O)(=O)Cc2ccccc2)S(=O)(=O)Cc2ccccc2)cc1,inactive
4,COc1ccc(NC2CCCN(C(=O)c3ccccc3-c3ncc[nH]3)C2)cc1 (centres undefined),inactive
5,CCc1noc(C)c1C(=O)OCC(=O)c1ccc(NC(=O)CC(C)C)cc1,inactive
6,CCn1c(SCC(=O)N2CCCC2=O)nc2ccccc21,inactive
7,O=C(Nc1ccccc1)c1ccccc1Br,inactive
8,CCOC(=O)[C@]12CCCC=C1N(Cc1cccc3ccccc13)C(=O)[C@H](CC(=O)NCC13CC4CC(CC(C4)C1)C3)C2,23.1 µM (active)
9,O=C(NNC(=O)c1ccccc1O)c1ccccc1O,9.2 µM (active)
10,OC[C@@H]1CN(Cc2ccc(F)cc2)C[C@H](n2cnc3c(NC4CCCC4)ncnc32)O1,inactive
11,CC1=C(C(=O)N2CCOCC2)CC(CC(=O)NCc2cccc3ccccc23)C(=O)N1CCC1=CCCCC1 (centres undefined),inactive
12,Cc1onc(-c2c(Cl)cccc2Cl)c1C(=O)c1c[nH]c(C(=O)NC2CC2)c1,inactive
13,COc1ccc(CCNS(=O)(=O)c2cccc3cccnc23)cc1OC,inactive
14,CSc1nnc(NC(=O)c2nc(S(=O)(=O)Cc3ccc(C)cc3)ncc2Cl)s1,6.51 µM (active)
15,COc1ccc(CN2C(=O)C(CC(=O)NCCN3CCOCC3)CC(C(=O)N(C(C)C)C(C)C)=C2C)cc1 (centres undefined),inactive
16,CCc1ccccc1NC(=O)CN1CCN(C(=O)c2cc(C3CC3)nn2-c2ccccc2)CC1,inactive
17,CC(C)c1cc(CN2CCOCC2)cc(C(C)C)c1O,inactive
18,C[C@@H]1Cn2cnc(C(=O)Nc3ccc(CNC(=O)OC(C)(C)C)cc3)c2C(=O)N1,inactive
19,CC1(C)CC(=O)C=C(c2ccccc2CO)C1=O,inactive
20,CCOC(=O)C1(C)CCCN(C(=O)c2ccc(F)c(Cl)c2)C1 (centres undefined),inactive
21,Cc1nc(N2CCOCC2)sc1C(=O)NN,inactive
22,COc1ccccc1CCNS(=O)(=O)c1cn(C)nc1C,inactive
